# Reference: PubChem BioAssay AID1259423 (Fisher Drug Discovery Resource Center, 2018)
# Several values for one entry are separate records, joined by “and”; a condition that tells them apart may be missing. Identical values can stand only once. The whole screen tested about 270,000 compounds, of which about 410 (0.15%) were called active. This is one part of a sample in which actives are shown more often than they occur. No stated cut-off is given here; in the data, active means activation above about 40%; inactive means the rest, inconclusive results apart. Some structures have more than one record in an assay (separate samples or runs), and their calls can disagree.
# System: Aedes aegypti neuropeptide Y-like receptor 7 (NPYLR7)
# Assay: agonists of mosquito NPYLR7 receptor, primary screen, cell-based, Aedes aegypti, calcium fluorescence, mosquito biting behavior (AID 1259423);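 further: 0% = vehicle and 100% = reference agonist at the receptor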
# Conditions: HEK293T NPYLR7/Galpha15, GCaMP6s calcium fluorescence, at 10 µM, stronger effect = higher value
# [1] = measured here: Max-Min RFU normalised activation
SMILES,activation,activation [1]
COc1ccc(CC2c3cc(OC)c(OC)cc3CC[N+]2(C)CCC(=O)OCCCCCOC(=O)CC[N+]2(C)CCc3cc(OC)c(OC)cc3C2Cc2ccc(OC)c(OC)c2)cc1OC (configuration not stated),41.9% (inactive) and -3.83% (inactive) and 69.2% (active),33.2% and 2.45% and 52.5%
COc1ccc(CCN2CCC(CN(C)C(=O)c3ccoc3)CC2)cc1,13.3% (inactive),6.16%
O=c1oc2c(CN3CC4CC(C3)c3cccc(=O)n3C4)c(O)ccc2cc1-c1nc2ccccc2s1 (configuration not stated),303% (active),372%
CN1CCOC(CCNC(=O)CCC(=O)N2CCCCCC2)C1 (configuration not stated),1.36% (inactive),-0.93%
c1csc(-c2nc(CSc3nnc(-c4cccs4)n3C3CC3)co2)c1,-0.388% (inactive),7.96%
COC(=O)C1=C(NC(=O)CSCc2ccccc2)CCS1,-1% (inactive),-1.58%
COCCNC(=S)N(CCC#N)CCN(CCC#N)C(=S)NCCOC,-2.49% (inactive),-3.45%
OCc1ccc(CN2CCC(Oc3ccc(Cl)cc3)CC2)o1,2.49% (inactive),0.105%
N#C/C(=C/c1cn(-c2ccccc2)nc1-c1ccco1)c1nc2ccccc2c(=O)[nH]1,11.8% (inactive),10.5%
CCOc1ccc(/C=C(\C#N)c2[nH]nc(N)c2C#N)cc1OCC,-1.82% (inactive),-4%
Cc1c(CN2CCn3cncc3C2)c(=O)n(-c2ccccc2)n1C,20.8% (inactive),15.6%
COc1ccc(C(=O)NCCn2ncc3c(=O)n(Cc4cccc(C)c4)cnc32)cc1,-1.65% (inactive),-7.02%
COc1ccc(C(=O)Nc2cc(C(F)(F)F)ccc2Cl)cc1[N+](=O)[O-],1.83% (inactive),0.579%
CC1(C)SC2C(NC(=O)COc3ccccc3)C(=O)N2C1C(=O)O (configuration not stated),-1.02% (inactive),-6.97%
Nc1[nH]n(-c2c(Cl)cc(Cl)cc2Cl)c(=O)c1N=Nc1cccc(C(F)(F)F)c1,-0.505% (inactive),-6.22%
O=C(Cc1cnn(-c2ccccc2)n1)N1CCCCCCC1,10.9% (inactive),7.94%
O=C(c1ccc(-n2cnnn2)cc1)N1CCCC(N2CCCC2)C1 (configuration not stated),6.38% (inactive),2.39%
CN1CC2(CCCN(C(=O)c3cccc(Cn4cccn4)c3)CC2)OC1=O (configuration not stated),33.4% (inactive),15.5%
Cc1ccc(CNc2oc(-c3ccc(S(=O)(=O)N(C)Cc4ccccc4)cc3)nc2C#N)cc1,-0.355% (inactive),4.09%
COc1ccc(CC(=O)N(Cc2nc3cc(Cl)ccc3o2)C2CCCC2)cc1OC,4.51% (inactive),-5.03%
O=C(Nc1ccc(C(F)(F)F)cc1)C1CCCN(c2ccc(-c3ccco3)nn2)C1 (configuration not stated),-4.36% (inactive),-8.71%
CCC(N)(C(=O)OC)c1ccccc1 (configuration not stated),8.89% (inactive),3.04%
Cc1csc(=Nc2ccccc2)n1C1CCCC1,1.06% (inactive),7.29%
c1ccc(Nc2nc(-c3ccco3)nc3ccccc23)cc1,-1.91% (inactive),4.58%
CN(Cc1cc(-c2ccncc2)no1)Cc1cn[nH]c1-c1cccc(F)c1,1.92% (inactive),4.35%
COc1ccccc1-c1cc(C(=O)N2CCCC2)n2nc(C(C)(C)C)cc2n1,3.24% (inactive),10.6%

SMILES,activation,activation [1]
CCc1nc2c(OCC=C(C)C)cccn2c1N(C)C(=O)c1ccco1,6.84% (inactive),-5.05%
O=C(Nc1nc2c(s1)CCC2)c1cnn(Cc2ccccc2)c1,-0.747% (inactive),-2.1%
Cc1ccc(C2(c3noc(CN(C)Cc4ccc5ccccc5n4)n3)CCCC2)cc1,32.2% (inactive) and 4.89% (inactive),24.1% and 13.2%
Brc1ccc2nc(-c3ccccc3)c(NC3CCCCC3)n2c1,-4.85% (inactive),5.22%
CCCc1cc(=O)n2[nH]c(C)c(-c3cccc4ccccc34)c2n1,-15.2% (inactive),-20.4%
CC(C)COCC(O)CN(Cc1cccn1C)CC1CCCO1 (configuration not stated),43.6% (active),42.4%
CC(=O)Oc1ccc(Cn2c(C)c(C(=O)NCc3ccc(C(C)C)cc3)sc2=O)cc1,-6.93% (inactive),-8.16%
O=C(O)C1CC2CCCC(C1)C2=O (configuration not stated),2.14% (inactive),1.09%
CCC(=O)Nc1cccc(OCC(=O)N2CCCC2c2nonc2C)c1 (configuration not stated),-16.1% (inactive),-16.7%
O=c1c2ccccc2sn1CN1CCN(c2ccc(C(F)(F)F)cn2)CC1,10.9% (inactive),3.72%
Nc1c(Oc2ccccc2)cc(Nc2ccccc2)c2c1C(=O)c1ccccc1C2=O,-6.94% (inactive),-5.96%
O=C(NC1COC2(CCCCC2)C1)c1ccco1 (configuration not stated),-4.17% (inactive),-7.46%
N#Cc1cc(Cl)c(Cl)cc1C#N,9.21% (inactive),8.51%
Fc1ccccc1-c1noc2c1CN(Cc1cccn1-c1ncccn1)CC2,8.24% (inactive),5.36%
CCCCN(C)C(=O)c1cnn(-c2ccccc2)c1,0.0336% (inactive),-1.33%
COc1cc(C=C2C=c3c(O)cccc3=C2O)cc(Cl)c1O,203% (active),183%
COc1cccc(CSc2nnc(CNC(=O)Nc3cc(OC)cc(OC)c3)n2-c2ccc([N+](=O)[O-])cc2)c1,22.3% (inactive),16.8%
COCc1c(Br)c(C)nc(OCC(=O)N/N=C\c2cc(Br)c(OCc3ccc(Cl)cc3)c(OC)c2)c1C#N,25.2% (inactive),27.7%
CCCCNc1ncnc2sc3c(c12)CCC(C)C3 (configuration not stated),1.78% (inactive),2.41%
Cc1nc2ccccc2c(=O)n1N=Cc1ccc(OCc2ccccc2)cc1,-6.32% (inactive),-12.4%
CC(C)c1ccc(C(=O)NCc2ccccc2CS(=O)(=O)N2CCOCC2)cc1,-3.68% (inactive),-3.21%
O=S(=O)(Cc1ccc(F)cc1)NCc1ccccc1OC(F)F,1.17% (inactive),1.23%
CCOc1ccc(C(=O)Nc2sc3c(c2-c2nc4ccccc4s2)CCN(C)C3)cc1,105% (active),107%
CC1CN(c2ccc(/C=C(\C#N)c3nc4ccccc4[nH]3)o2)CC(C)O1 (configuration not stated),81.4% (active),110%
COc1ccc(-n2nnc3c(N4CCN(C(=O)c5ccc(Br)o5)CC4)ncnc32)cc1,-8.62% (inactive),-14.8%
CCCN(C(=O)Cn1nc(C)c2ccccc2c1=O)[C@@H]1CCCC[C@H]1O,0.206% (inactive),-0.142%

SMILES,activation,activation [1]
Clc1cccc2ccc(CN3CCn4cncc4C3)nc12,133% (active),113%
COc1ccc(C=CC(=O)c2ccc(I)cc2)cc1OC,1.5% (inactive),6.21%
COc1cccc(CN(CC(O)COCC(C)C)CC2CCCO2)c1 (configuration not stated),23.7% (inactive),17.6%
O=C1OCCN1Cc1nc(CCc2ccccc2)nn1-c1ccccn1,-2.22% (inactive),-8.03%
Cc1csc(N(C)C(=O)c2cc(N3CCNC3=O)ccc2F)n1,-7.45% (inactive),-7.61%
N#C/C(=C\c1ccc2noc(-c3ccccc3)c2c1)C(=O)Nc1ccccc1C#N,22.3% (inactive),18.1%
Cc1nn(C)cc1N1C(=O)c2cccc3c([N+](=O)[O-])ccc(c23)C1=O,-4.56% (inactive),-14.9%
CC(Oc1ccccc1)C(=O)N[C@@H]1C(=O)N2[C@@H]1SC(C)(C)[C@@H]2C(=O)O (some centres not stated),-1.06% (inactive) and 61.5% (active),-1.47% and 49.3%
COc1ccc(CN(CC(O)COCC(C)C)CC2CCCO2)cc1OC (configuration not stated),1.65% (inactive),13.2%
C/C(=N/Nc1nc2c(s1)CCCC2)c1ccc(Cl)cc1,0.513% (inactive),5.88%
Cc1nc(N)sc1C(=O)N/N=C1\CCn2cccc21,4.89% (inactive),3.57%
CCC(C)(NC(=O)C1Cc2ccccc2O1)c1nccs1 (configuration not stated),-1.24% (inactive),-2.94%
Cn1cc(NC(=O)Nc2cccc(N3CCCCCC3)c2)cn1,8.13% (inactive),3.07%
O=C(Nc1cccc(Cl)c1)c1cn(CC2CCCO2)cc2c(=O)n(-c3ccccc3)nc1-2 (configuration not stated),6.66% (inactive),6.45%
NC(=O)[C@@H]1CN2CCN(C(=O)c3ccco3)C[C@@H]2[C@H]1c1ccccc1,2.73% (inactive),0.0894%
COc1ccccc1CNC1CC2CCC1(C)C2(C)C (configuration not stated),7.42% (inactive),2.21%
CC1CNC(=O)CCN1Cc1ccc2cccc(Cl)c2n1 (configuration not stated),8.75% (inactive),6.16%
O=C1Nc2ccccc2C1=NN=C(C(=O)c1ccccc1)c1ccccc1,11.7% (inactive),10.9%
Cn1nc(C(=O)N2CCCC(COc3ccccc3F)C2)ccc1=O (configuration not stated),11.1% (inactive),4.67%
CN(c1ccccc1)c1nnc(C(O)c2cc(F)c(F)c(F)c2)s1 (configuration not stated),0.561% (inactive),-0.28%
CC(=O)N1CCN(C(=O)COc2c(C)cc(Br)cc2Cl)CC1,2.73% (inactive),1.6%
COc1ccc(C(CC(=O)N(C)Cc2cnccn2)c2ccccc2)cc1 (configuration not stated),16% (inactive),4.14%
c1ccc2c(-c3noc4c3CN(CC3CCCO3)CC4)cccc2c1 (configuration not stated),14.2% (inactive),6.24%
O=C(c1ccco1)N(Cc1cccc(Cl)c1)CC1CC(c2ccccc2F)=NO1 (configuration not stated),-2.38% (inactive),16.5%
